From PubChem
Hits are enriched below; roughly 8% of the tested compounds scored in any of these assays.
HT1080 IDH1KD tx = qHTS for induction of synthetic lethality in tumor cells producing 2HG: qHTS for the HT-1080-IDH1KD cell line | HT-1080 IDH1 knockdown viability, ATP luminescence, 48 h | Potency, µM (series often up to 46.1 µM), for inactives: top-dose activity, negative = toxicity, most hits filed as cytotoxic | 360,000 compounds, 2% hits | AID 686971, 2013;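 also: 0% = DMSO wells and -100% = cell-free medium wells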
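Cytotoxicity counter-line: IDH1KD HT-1080, 48 h, CellTiter-Glo. Curves classed by r2, magnitude and activity.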
KB-V1 MDR tox = qHTS assay for MDR1-selective chemotherapeutics: Primary screen using the drug-selected MDR subline cells KB-V1. KB-V1 MDR cells viability, CellTiter-Glo, 72 h. Potency, µM (titrated, usually from 46.1 µM), usual class: cytotoxic. 400,000 compounds, 3.4% hits; also: % is scaled to controls: 0 for no effect and ±100 for the full control effect; nearly all actives have a fitted effect of over 60% in size
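KB-V1 MDR subline cells in DMEM (phenol-red free, 10% FBS) exposed to compounds in qHTS concentration series for 72 h at 37 degrees C. Viability read by CellTiter-Glo luminescence; concentration-effect curves fitted after normalization and correction.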
SW480 rereplic = A quantitative high throughput screen for small molecules that induce DNA re-replication in SW480 colon adenocarcinoma cells. SW480 DNA re-replication, Hoechst DNA content imaging, 48 h. 340,000 compounds, 1.8% hits. Potency, µM (titrated, usually from 46.1 µM), for inactives: top-dose re-replication activation, hits mostly activators; also: % of control where 0% means no effect; nearly all actives have a fitted effect of over 55% in size
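250 cells/well; 23 nL cpd via pin tool; 48 hr, 37 C, 5% CO2; Hoechst 40 min; imager read of total nuclear intensity, ex 405/em 500-530 nm.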
HT1080-NT tox = qHTS for induction of synthetic lethality in tumor cells producing 2HG: qHTS for the HT-1080-NT fibrosarcoma cell line; HT-1080-NT fibrosarcoma viability, CellTiter-Glo ATP luminescence, 48 h; Potency, µM (top dose mostly 46.1 µM), for the others: at the highest dose activity, negative = less viability, actives largely listed as cytotoxic; 360,000 compounds, 1.6% hits;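 also: NT is the 2HG producing partner of a matched IDH1 knockdown line; 0% = DMSO-treated cells and -100% = media-only wells without cells; nearly all actives have a fitted effect of over 55% in size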
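Viability by CellTiter-Glo luminescence after 48 h compound exposure at 37C of HT-1080-NT cells (750/well, RPMI, 5% FBS). % activity scaled between DMSO wells and medium-only wells, then curve-fitted and categorized by curve class.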
MCF10A rerep = A quantitative high throughput screen for small molecules that induce DNA re-replication in MCF 10a normal breast cells; Potency, µM (top dose mostly 46.1 µM), inactives show at the top dose activity, positive = re-replication, hits mostly activators; MCF 10A DNA re-replication, Hoechst nuclear intensity, 48 h; 350,000 compounds, 2.9% hits; AID 624296, 2012; also: % of control where 0% means no effect; nearly all actives have a fitted effect of over 50% in size
KB-3-1 cytotox = qHTS assay for MDR1-selective chemotherapeutics: Primary screen using the parental adenocarcinoma cell KB-3-1 | Potency, µM (series often up to 46.1 µM), actives largely listed as cytotoxic | KB-3-1 viability, CellTiter-Glo ATP luminescence, 72 h | AID 1347075, 2019 | 400,000 compounds, 1.4% hits; also: % is scaled to controls: 0 for no effect and ±100 for the full control effect; nearly all actives have a fitted effect of over 60% in size
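Cytotoxicity measured as CellTiter-Glo luminescence after 72 h at 37 C. Compound titrations were pinned onto drug-naive KB-3-1 parental adenocarcinoma cells grown in DMEM with 10% FBS, and normalized data fitted to concentration-response curves.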
* hit, by the source's call; i = inactive; ? = inconclusive; . = not tested or not shown. Calls follow the shape of the dose curve; as a rule, active = well fitted curve in the direction sought with a large enough effect; inconclusive = small, poorly fitted or top-dose-only effect, or another doubt; inactive = no such curve, though single readings can be large; an effect the other way counts as inactive or inconclusive. Potency is read from the fitted curve at half-maximal effect.

SMILES	HT1080 IDH1KD tx	KB-V1 MDR tox	SW480 rereplic	HT1080-NT tox	MCF10A rerep	KB-3-1 cytotox
Cc1nn(C)c(C)c1CN(Cc1nc(-c2cc(F)ccc2F)oc1C)C1CC1	?	16µM*	1%	-16%	4%	i
COc1ccc(-c2nc3ccccc3n3c(-c4ccc(OC)cc4)c4c(=O)n(C)c(=O)n(C)c4c23)cc1	.	i	.	.	.	i
CN(C)c1ccc(C(=O)Nc2nc3c(s2)CCCC3)cc1	-18%	i	-7%	1%	0%	i
O=C(Nc1cccnc1)c1ccco1	?	i	2%	-28%	25%	i
c1ccc2nc3c(cc2c1)CCCCC3	2%	i	18µM*	2%	?	i
Cc1cc(=O)n2c(C(=O)Nc3ccc(C(=O)OC(C)C)cc3)c(C(=O)Nc3ccccc3)sc2n1	-23%	i	-81%	?	16µM*	i
O=C(Nc1cccc(C(F)(F)F)c1)C1CCCN1S(=O)(=O)c1cccc2nsnc12 (centres undefined)	.	7.3µM*	.	.	.	?
COc1cc(OC)c(C(=O)N2CCN(c3ccccn3)CC2)cc1OC	2%	i	-45%	-2%	-1%	i
Cc1cc(NC(=O)CCN2CCN(C/C=C/c3ccccc3)CC2)ccc1Br	23µM*	?	?	21µM*	?	?
CCOC(=O)c1c(-c2cccs2)csc1NC(=O)COC(=O)c1c(C)noc1C	-7%	21µM*	6%	-20%	?	i
O=c1oc2ccccc2cc1-c1nnc(NCc2ccco2)s1	-1%	?	13µM*	4%	9.2µM*	?
N=c1oc2cc(O)ccc2cc1C(=O)Nc1ccc(F)cc1	-9%	i	8.2µM*	-2%	9.2µM*	?
Cc1ccc(Nc2cc(C)nc(NCc3ccccc3)n2)cc1	18µM*	12µM*	?	21µM*	18µM*	?
CCCCOC(=O)C1=C(C)Nc2ncnn2C1c1ccc(OCC)c(OC)c1 (centres undefined)	7%	4.6µM*	0%	7%	0%	i
CCn1c(=O)cc(OCC(=O)NCc2ccc(F)cc2Cl)c2ccccc21	.	?	.	.	.	i
O=C(CN1C(=O)CCc2cc(S(=O)(=O)N3CCOCC3)ccc21)NCc1ccccc1	.	i	.	.	.	i
O=C(Nc1ccc2c(c1)CCC2)c1ccc(F)c(S(=O)(=O)N2CCOCC2)c1	-15%	3.3µM*	?	-1%	11%	?
COc1ccc(-c2cc(C(=O)Nc3cccnc3)c3ccccc3n2)cc1OC	-15%	9.2µM*	0%	-5%	?	?
Cc1c(NC(=O)c2cc([N+](=O)[O-])ccc2N2CCOCC2)cccc1-c1nc2ccccc2o1	.	i	.	.	.	?
CN(C)C(CNc1ncnc2sccc12)c1cccs1 (centres undefined)	-3%	?	8%	-3%	?	i
COC(=O)[C@@]12C[C@@H](CC(=O)NCCCCc3ccccc3)C(=O)N(Cc3ccc4c(c3)OCO4)C1=CCC(C)(C)C2	?	23µM*	.	?	.	?
CCN(CC)c1ccc(NS(=O)(=O)c2ccc(-c3coc(C)n3)cc2)c(C)c1	.	?	.	.	.	i
COc1ccc2c(c1)c(CC(=O)Nc1ccc(C(C)=O)cc1)c(C)n2C(=O)c1ccc(Cl)cc1	-5%	?	-18%	0%	3%	i
Cc1ccc(Cl)cc1NC(=O)Cn1c(=O)oc2cc(S(=O)(=O)N3CCCCCC3)ccc21	.	i	.	.	.	i
Cc1ccc(Cn2c(C)c(CNCc3ccccc3F)c(C(=O)O)c2C)cc1	.	?	.	.	.	i
CN(CC(=O)Nc1cccc(F)c1)C(=O)c1cn(-c2ccccc2)nc1-c1cccs1	-10%	?	13%	-10%	?	?
